This note sets out measurements from paper PMC7862700, “An all-to-all approach to the identification of sequence-specific readers for epigenetic DNA modifications on cytosine”.

Common to all, as to test: DAPPL (digital affinity profiling via proximity ligation, sequencing); 10 mM Tris-HCl pH 7.5, 50 mM NaCl, 1 mM DTT, 4% glycerol, room temperature, 30 min; GST-TFs on glutathione beads, 16-mer random dsDNA library, 0.1% formaldehyde crosslink after washing; high values mean tight binding
One test addresses T1, FEV (Homo sapiens, UniProt Q99581 1-238).
T1 sequence: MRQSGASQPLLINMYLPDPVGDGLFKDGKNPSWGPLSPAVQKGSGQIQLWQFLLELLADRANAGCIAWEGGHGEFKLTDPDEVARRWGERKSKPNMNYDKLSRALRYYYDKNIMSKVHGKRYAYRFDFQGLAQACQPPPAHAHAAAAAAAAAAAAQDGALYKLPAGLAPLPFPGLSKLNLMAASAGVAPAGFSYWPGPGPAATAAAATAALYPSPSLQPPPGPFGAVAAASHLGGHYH
The note with it: protein: recombinant; tags: N-terminal GST; dsDNA, one strand shown. In outline:
(§1)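 Each value of binding signal is a hexamer's read frequency for a factor divided by the same hexamer's frequency in the tag-only sample. Barcoded, bead-captured GST fusions of human transcription factors made in yeast were pooled with that sample and incubated with 200 nmole of a random double-stranded 16-mer DNA library in Tris/NaCl/DTT/glycerol buffer at room temperature for 30 min. Washing, 0.1% formaldehyde crosslinking, proximity ligation, PCR and Illumina NextSeq500 sequencing followed.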

The next test concerns the target ETV5 (Homo sapiens, UniProt P41161 1-510). The note with it: protein: recombinant; tags: N-terminal GST; dsDNA, one strand shown. In outline:
as §1

The target in the next test is HSF1 (Homo sapiens, UniProt Q00613 1-529). As to conditions: protein: recombinant; tags: N-terminal GST; chain copies: 3; dsDNA, one strand shown. In outline:
as §1

Another test concerns the target T2, SPIC (Homo sapiens, UniProt Q8N5J4 1-248).
T2 sequence: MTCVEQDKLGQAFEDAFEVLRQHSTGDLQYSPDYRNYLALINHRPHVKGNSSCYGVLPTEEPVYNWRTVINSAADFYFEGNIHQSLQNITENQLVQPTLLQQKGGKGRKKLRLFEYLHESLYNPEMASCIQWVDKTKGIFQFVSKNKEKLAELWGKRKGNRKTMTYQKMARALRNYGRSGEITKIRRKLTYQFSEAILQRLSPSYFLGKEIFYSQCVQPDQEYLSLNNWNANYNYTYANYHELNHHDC
The note with it: protein: recombinant; tags: N-terminal GST; dsDNA, one strand shown. The procedure, abridged:
as §1

For the next test, the target named is ELF4 (Homo sapiens, UniProt Q99607 1-663). As to conditions: protein: recombinant; tags: N-terminal GST; dsDNA, one strand shown. The procedure, abridged:
as §1

A further test addresses T3, ELK4 (Homo sapiens, UniProt P28324-2 1-405).
T3 sequence: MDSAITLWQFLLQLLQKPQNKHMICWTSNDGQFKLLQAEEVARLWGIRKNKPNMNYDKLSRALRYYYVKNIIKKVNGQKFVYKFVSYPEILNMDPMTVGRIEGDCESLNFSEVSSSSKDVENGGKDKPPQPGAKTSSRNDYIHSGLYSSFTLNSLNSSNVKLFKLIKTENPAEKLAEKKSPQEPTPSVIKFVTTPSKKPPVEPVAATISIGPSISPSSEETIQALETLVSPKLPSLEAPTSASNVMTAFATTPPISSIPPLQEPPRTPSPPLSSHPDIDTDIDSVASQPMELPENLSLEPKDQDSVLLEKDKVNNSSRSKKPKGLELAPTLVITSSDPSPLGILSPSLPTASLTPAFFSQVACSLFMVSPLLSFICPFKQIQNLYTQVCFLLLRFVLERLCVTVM
As to conditions: protein: recombinant; tags: N-terminal GST; dsDNA, one strand shown. The procedure, abridged: as §1

The target of the next test is T4, ETV2 (Homo sapiens, UniProt O00321 1-342).
T4 sequence: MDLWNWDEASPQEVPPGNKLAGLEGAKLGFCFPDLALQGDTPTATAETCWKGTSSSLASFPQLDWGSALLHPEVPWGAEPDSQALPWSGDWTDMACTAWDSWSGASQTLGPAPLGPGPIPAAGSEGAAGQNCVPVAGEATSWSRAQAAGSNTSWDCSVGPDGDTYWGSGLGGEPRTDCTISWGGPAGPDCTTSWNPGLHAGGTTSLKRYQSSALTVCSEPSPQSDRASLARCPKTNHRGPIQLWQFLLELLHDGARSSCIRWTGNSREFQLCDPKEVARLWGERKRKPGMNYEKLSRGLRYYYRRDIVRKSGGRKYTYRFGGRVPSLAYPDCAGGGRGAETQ
As to conditions: protein: recombinant; tags: N-terminal GST; dsDNA, one strand shown. The procedure, abridged: as §1

A further test concerns the target T5, ELF3 (Homo sapiens, UniProt P78545 1-371).
T5 sequence: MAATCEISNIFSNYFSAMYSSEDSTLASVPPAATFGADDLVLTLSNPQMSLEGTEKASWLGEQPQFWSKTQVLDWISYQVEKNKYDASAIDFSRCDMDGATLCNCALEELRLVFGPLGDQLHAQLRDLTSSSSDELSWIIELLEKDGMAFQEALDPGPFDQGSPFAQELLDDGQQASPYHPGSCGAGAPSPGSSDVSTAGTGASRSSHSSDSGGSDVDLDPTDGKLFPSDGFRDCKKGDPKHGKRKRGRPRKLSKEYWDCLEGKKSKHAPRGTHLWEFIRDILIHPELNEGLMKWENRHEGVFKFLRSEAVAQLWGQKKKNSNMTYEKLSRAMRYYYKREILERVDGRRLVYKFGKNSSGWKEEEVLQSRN
As to conditions: protein: recombinant; tags: N-terminal GST; dsDNA, one strand shown. The procedure, abridged: as §1

Another test addresses CRX (Homo sapiens, UniProt O43186 1-299). The note with it: protein: recombinant; tags: N-terminal GST; dsDNA, one strand shown. In outline:
as §1

In the next test the target is ETV1 (Homo sapiens, UniProt P50549 1-477). As to conditions: protein: recombinant; tags: N-terminal GST; dsDNA, one strand shown. In outline:
as §1

A further test has as its target T6, ERF (Homo sapiens, UniProt P50548 1-548).
T6 sequence: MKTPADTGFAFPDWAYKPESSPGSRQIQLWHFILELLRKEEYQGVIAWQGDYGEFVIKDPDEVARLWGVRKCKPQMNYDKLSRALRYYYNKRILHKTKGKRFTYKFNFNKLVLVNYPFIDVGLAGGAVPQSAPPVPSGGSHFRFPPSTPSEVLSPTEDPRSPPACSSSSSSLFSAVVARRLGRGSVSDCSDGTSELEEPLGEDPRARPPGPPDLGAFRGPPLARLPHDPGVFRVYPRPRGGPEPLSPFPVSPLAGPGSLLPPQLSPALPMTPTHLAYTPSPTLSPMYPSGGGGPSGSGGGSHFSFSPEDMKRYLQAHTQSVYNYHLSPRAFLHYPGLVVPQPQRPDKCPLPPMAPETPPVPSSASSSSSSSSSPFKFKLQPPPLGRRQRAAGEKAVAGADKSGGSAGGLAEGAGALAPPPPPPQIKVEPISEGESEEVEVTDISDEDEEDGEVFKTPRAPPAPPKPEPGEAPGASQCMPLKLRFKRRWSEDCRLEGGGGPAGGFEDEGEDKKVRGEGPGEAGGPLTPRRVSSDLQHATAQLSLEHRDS
As to conditions: protein: recombinant; tags: N-terminal GST; dsDNA, one strand shown. The procedure, abridged:
as §1

For the next test, the target named is T7, ETV3L (Homo sapiens, UniProt Q6ZN32 1-361).
T7 sequence: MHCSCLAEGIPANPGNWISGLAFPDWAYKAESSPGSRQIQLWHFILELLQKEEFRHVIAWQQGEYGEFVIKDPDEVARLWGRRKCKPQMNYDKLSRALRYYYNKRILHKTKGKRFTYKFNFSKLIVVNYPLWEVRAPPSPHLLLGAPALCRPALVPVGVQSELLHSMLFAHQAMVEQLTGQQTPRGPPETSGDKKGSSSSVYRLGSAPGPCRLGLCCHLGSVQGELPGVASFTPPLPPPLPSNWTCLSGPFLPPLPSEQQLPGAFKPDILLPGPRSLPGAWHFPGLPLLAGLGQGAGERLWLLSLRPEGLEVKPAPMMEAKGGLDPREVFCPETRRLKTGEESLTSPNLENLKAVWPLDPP
The note with it: protein: recombinant; tags: N-terminal GST; dsDNA, one strand shown. In outline: as §1

In a further test the target is T8, ETS2 (Homo sapiens, UniProt P15036 1-469).
T8 sequence: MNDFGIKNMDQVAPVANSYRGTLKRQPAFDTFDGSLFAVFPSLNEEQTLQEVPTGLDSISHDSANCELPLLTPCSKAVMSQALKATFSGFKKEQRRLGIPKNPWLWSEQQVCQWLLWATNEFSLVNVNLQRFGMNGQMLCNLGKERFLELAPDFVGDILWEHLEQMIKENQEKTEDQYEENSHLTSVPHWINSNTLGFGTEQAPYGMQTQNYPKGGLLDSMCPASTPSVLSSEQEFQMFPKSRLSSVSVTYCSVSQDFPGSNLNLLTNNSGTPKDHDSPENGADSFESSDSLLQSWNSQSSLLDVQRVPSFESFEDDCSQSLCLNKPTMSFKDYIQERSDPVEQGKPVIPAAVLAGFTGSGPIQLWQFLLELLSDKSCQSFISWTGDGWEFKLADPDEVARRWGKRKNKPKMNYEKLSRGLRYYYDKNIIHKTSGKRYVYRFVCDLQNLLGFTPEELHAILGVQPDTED
As to conditions: protein: recombinant; tags: N-terminal GST; dsDNA, one strand shown. The procedure, abridged:
as §1

For another test, the target named is T9, SPDEF (Homo sapiens, UniProt O95238 1-335).
T9 sequence: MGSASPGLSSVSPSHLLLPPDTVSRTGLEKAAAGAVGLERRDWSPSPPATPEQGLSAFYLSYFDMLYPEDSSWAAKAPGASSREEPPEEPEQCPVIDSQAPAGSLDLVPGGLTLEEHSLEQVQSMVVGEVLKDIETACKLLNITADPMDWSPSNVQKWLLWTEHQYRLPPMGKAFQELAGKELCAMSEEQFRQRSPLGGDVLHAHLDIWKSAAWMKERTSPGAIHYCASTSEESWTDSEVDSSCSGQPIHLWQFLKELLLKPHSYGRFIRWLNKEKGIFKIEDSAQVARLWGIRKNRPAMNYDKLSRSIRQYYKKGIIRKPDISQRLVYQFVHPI
As to conditions: protein: recombinant; tags: N-terminal GST; dsDNA, one strand shown. In outline: as §1

The target in a further test is T10, ETV7 (Homo sapiens, UniProt Q9Y603 1-341).
T10 sequence: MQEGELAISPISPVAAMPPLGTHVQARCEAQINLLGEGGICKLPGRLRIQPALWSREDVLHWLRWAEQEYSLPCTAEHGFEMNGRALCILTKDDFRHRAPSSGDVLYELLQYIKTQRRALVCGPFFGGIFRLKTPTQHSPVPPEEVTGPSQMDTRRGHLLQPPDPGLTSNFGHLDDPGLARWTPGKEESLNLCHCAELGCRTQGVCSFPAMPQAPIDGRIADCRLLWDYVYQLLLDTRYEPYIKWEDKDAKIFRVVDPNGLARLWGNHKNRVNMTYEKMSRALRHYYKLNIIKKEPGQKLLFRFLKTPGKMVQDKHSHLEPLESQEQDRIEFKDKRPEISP
As to conditions: protein: recombinant; tags: N-terminal GST; dsDNA, one strand shown. The procedure, abridged:
as §1

The target of the next test is T11, ELF5 (Homo sapiens, UniProt Q9UKW6-2 1-255).
T11 sequence: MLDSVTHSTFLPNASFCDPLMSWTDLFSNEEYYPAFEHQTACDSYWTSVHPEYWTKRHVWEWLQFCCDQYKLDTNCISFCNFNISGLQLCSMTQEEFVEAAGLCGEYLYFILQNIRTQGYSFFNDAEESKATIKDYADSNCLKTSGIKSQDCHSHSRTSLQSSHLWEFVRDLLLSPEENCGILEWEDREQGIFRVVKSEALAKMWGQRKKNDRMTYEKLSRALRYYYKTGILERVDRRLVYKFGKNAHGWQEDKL
As to conditions: protein: recombinant; tags: N-terminal GST; dsDNA, one strand shown. In outline:
as §1

Another test concerns the target T12, ETV3 (Homo sapiens, UniProt P41162-2 1-143).
T12 sequence: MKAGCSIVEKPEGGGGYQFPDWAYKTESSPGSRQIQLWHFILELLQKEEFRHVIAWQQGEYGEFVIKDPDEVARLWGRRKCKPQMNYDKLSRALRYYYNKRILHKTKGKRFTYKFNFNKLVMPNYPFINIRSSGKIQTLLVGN
The note with it: protein: recombinant; tags: N-terminal GST; dsDNA, one strand shown. The procedure, abridged:
as §1

For another test, the target named is ETV6 (Homo sapiens, UniProt P41212 1-452). The note with it: protein: recombinant; tags: N-terminal GST; dsDNA, one strand shown. The procedure, abridged: as §1
Sequence of ETV6 (P41212 whole entry): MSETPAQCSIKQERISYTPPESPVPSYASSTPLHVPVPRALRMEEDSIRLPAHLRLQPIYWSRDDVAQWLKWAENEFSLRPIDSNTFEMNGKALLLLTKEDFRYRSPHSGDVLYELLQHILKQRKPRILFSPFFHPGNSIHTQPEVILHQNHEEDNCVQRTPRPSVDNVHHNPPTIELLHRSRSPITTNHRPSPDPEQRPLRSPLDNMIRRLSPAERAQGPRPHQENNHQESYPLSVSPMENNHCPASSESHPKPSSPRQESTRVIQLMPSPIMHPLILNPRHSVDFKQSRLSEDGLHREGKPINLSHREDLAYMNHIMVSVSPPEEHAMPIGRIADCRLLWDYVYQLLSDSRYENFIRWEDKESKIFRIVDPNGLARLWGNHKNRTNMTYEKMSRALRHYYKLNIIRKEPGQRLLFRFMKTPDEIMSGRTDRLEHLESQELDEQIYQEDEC

Sequence of CRX (O43186 whole entry): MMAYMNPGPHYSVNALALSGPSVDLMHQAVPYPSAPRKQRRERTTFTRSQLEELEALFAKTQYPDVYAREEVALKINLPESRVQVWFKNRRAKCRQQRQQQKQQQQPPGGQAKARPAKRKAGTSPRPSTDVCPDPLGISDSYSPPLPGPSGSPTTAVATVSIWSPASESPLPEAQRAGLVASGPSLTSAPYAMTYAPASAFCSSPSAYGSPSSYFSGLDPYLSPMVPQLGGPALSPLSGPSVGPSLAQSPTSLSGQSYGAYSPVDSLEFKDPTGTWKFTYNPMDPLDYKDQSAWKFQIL
Sequence of HSF1 (Q00613 whole entry): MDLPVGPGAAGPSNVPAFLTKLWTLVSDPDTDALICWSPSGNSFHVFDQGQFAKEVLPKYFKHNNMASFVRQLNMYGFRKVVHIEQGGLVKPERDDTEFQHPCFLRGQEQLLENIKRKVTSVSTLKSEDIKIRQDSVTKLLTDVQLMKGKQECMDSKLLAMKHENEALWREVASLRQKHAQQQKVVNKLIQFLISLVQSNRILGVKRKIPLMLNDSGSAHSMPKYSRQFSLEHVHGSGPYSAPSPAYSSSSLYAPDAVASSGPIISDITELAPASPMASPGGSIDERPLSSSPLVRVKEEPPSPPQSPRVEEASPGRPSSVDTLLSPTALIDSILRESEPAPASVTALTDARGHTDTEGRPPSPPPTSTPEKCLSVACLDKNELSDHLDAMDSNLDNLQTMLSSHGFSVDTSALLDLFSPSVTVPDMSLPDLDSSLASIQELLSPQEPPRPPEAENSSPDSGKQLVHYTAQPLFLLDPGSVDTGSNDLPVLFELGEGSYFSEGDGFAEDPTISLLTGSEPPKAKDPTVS
Sequence of ELF4 (Q99607 whole entry): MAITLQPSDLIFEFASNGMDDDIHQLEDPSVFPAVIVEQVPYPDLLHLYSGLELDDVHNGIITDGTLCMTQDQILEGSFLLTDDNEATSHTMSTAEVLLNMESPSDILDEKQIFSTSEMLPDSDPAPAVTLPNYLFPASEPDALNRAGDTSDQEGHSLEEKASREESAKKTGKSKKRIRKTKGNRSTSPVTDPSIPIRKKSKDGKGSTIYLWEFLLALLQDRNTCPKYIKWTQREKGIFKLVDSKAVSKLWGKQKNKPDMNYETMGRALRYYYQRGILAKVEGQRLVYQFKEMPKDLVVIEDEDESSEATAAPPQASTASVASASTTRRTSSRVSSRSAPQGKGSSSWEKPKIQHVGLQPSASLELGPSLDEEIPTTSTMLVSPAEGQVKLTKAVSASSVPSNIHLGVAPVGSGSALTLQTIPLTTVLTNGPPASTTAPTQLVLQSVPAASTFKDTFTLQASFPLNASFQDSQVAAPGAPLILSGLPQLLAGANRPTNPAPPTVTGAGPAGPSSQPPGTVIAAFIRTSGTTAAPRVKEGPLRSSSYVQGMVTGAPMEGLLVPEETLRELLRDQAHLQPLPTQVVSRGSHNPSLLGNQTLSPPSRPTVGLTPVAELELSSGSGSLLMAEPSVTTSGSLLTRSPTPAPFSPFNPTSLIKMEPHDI
Sequence of ETV1 (P50549 whole entry): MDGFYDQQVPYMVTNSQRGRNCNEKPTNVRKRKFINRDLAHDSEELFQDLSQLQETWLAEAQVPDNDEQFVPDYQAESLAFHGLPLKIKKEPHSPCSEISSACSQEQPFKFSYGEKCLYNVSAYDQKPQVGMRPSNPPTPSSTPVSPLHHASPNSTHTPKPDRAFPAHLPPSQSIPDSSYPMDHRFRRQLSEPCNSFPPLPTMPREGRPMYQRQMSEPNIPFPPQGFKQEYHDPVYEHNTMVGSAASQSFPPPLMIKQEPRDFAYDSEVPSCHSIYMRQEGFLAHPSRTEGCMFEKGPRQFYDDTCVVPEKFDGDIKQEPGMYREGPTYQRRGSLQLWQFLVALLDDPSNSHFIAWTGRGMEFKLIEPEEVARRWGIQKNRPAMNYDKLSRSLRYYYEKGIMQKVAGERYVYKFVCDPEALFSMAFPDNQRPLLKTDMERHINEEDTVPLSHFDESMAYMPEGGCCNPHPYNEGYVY
Sequence of ETV5 (P41161 whole entry): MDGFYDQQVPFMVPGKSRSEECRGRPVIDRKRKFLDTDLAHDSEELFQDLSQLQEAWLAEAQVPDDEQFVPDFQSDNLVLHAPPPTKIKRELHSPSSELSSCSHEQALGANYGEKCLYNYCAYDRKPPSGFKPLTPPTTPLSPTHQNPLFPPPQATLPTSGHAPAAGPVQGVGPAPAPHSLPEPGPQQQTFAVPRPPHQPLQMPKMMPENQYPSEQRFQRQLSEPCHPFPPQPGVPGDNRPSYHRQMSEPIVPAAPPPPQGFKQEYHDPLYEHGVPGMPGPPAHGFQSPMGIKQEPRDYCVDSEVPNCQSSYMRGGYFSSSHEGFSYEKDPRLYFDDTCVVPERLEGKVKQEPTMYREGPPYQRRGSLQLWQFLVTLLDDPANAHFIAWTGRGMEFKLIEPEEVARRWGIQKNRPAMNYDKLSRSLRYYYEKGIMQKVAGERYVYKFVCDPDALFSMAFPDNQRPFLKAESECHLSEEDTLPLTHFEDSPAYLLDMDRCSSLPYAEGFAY

In the case of GCGATG, the binding signal with FEV is 1.22 fold enrichment (6-mer frequency, TF over GST control); with ETV5 it was 1.25 fold enrichment (6-mer frequency, TF over GST control); with HSF1, 1.08 fold enrichment (6-mer frequency, TF over GST control); with SPIC it was 1.07 fold enrichment (6-mer frequency, TF over GST control); in the test with ELF4 it was 1.21 fold enrichment (6-mer frequency, TF over GST control); with ELK4, 1.2 fold enrichment (6-mer frequency, TF over GST control). The binding signal with ETV2 is 1.25 fold enrichment (6-mer frequency, TF over GST control); with ELF3, 1.26 fold enrichment (6-mer frequency, TF over GST control); with CRX, 1.03 fold enrichment (6-mer frequency, TF over GST control); with ETV1 it was 1.15 fold enrichment (6-mer frequency, TF over GST control); with ERF, 1.38 fold enrichment (6-mer frequency, TF over GST control); in the test with ETV3L it was 1.26 fold enrichment (6-mer frequency, TF over GST control). For the same sequence, the binding signal is 1.35 fold enrichment (6-mer frequency, TF over GST control) with ETS2; 1.29 fold enrichment (6-mer frequency, TF over GST control) in the test with SPDEF; 1.31 fold enrichment (6-mer frequency, TF over GST control) with ETV7; 1.17 fold enrichment (6-mer frequency, TF over GST control) with ELF5; 1.28 fold enrichment (6-mer frequency, TF over GST control) in the test with ETV3; 1.18 fold enrichment (6-mer frequency, TF over GST control) in the test with ETV6.
